Test results as given in PubChem BioAssay (NCI).
Compounds without any hit were thinned out: in the full panel of roughly 79,000, 15% have a hit. The source made the active and inactive calls. Cut-off read from the data, not from the text of the source: active = growth inhibition above about 70%; inactive = the rest. Where a SMILES comes first, the peptide text is derived from it. The star is where a group is joined. Boc = CC(C)(C)OC(=O)*; OtBu = CC(C)(C)O*

Assays:
[1] = NCI Yeast Anticancer Drug Screen. Data for the rad50 strain (AID 155);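 note: 0% = growth of vehicle-only cultures of the same strain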; settings: S. cerevisiae rad50 strain growth inhibition; at 50.0 µM; hits give high values
Outline: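 Growth of the mutant yeast was measured after compound exposure and referenced to vehicle-treated cultures.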

[2] = NCI Yeast Anticancer Drug Screen. Data for the mec2-1 strain (AID 157); settings: S. cerevisiae mec2-1 strain, at 50.0 µM, hits give high values
Outline: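 Mutant yeast (mec2-1) grown with compound; growth inhibition relative to vehicle control reported.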

[3] = NCI Yeast Anticancer Drug Screen. Data for the sgs1 mgt1 strain (AID 161);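 note: 0% = growth of cultures given vehicle only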; settings: S. cerevisiae sgs1 mgt1 strain, at 50.0 µM, hits give high values
Outline: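 Percent growth inhibition was derived by comparing compound-exposed mutant yeast with vehicle-exposed cultures. The strain carries alterations in DNA damage repair.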

[4] = NCI Yeast Anticancer Drug Screen. Data for the cln2 rad14 strain (AID 165);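 note: 0% = growth equal to vehicle treated cultures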; settings: S. cerevisiae cln2 rad14 strain, at 50.0 µM, hits give high values
Outline: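 Readout is yeast growth inhibition versus vehicle-treated controls, using a strain with cln2 and rad14 alterations exposed to compound.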

[5] = NCI Yeast Anticancer Drug Screen. Data for the bub3 strain (AID 167); settings: S. cerevisiae bub3 mutant strain, at 50.0 µM, hits give high values
Outline: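 Whole-cell yeast assay. The mutant strain was incubated with compounds, and growth inhibition was determined by comparison with vehicle-treated cells.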

[6] = NCI Yeast Anticancer Drug Screen. Data for the mlh1 rad18 strain (AID 175); settings: S. cerevisiae mlh1 rad18 strain growth inhibition; at 50.0 µM; hits give high values
Outline: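 Genetically defined yeast (DNA repair-deficient) exposed to compounds; growth inhibition determined relative to vehicle.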

Measured: growth inhibition

CC(C)NC(=O)OCc1c(COC(=O)NC(C)C)c(S(=O)(=O)c2ccccc2)n2c1CCC2
inactive: [1] 11.5% | [2] 1.5% | [3] -20.6% | [4] 4.7% | [5] 1.35% | [6] 25.6%

COc1ccc(C2CC2c2ccc(C#N)cc2)cc1 (stereo unspecified)
inactive: [1] 7.05% | [2] -6.4% | [3] -1% | [4] -40.6% | [5] 6.25% | [6] -22.8%

Cc1cc(C(C)(C)C)cc(C)c1[N+](=O)[O-]
inactive: [1] 18.7% | [2] -7.55% | [3] -17.9% | [4] 8.2% | [5] -7.1% | [6] 7.25%

O=C(O)C(Br)C(Br)C(=O)Nc1cccc(C(F)(F)F)c1 (stereo unspecified)
inactive: [1] 17.4% | [2] -5.55% | [3] 14.9% | [4] 0.6% | [5] -2.15% | [6] 24.4%

COC(C)CC(=O)O (stereo unspecified)
inactive: [1] -25.8% | [2] -28.2% | [3] -37.2% | [4] -24.5% | [5] -13.2% | [6] -4.9%

CC(C)(C)OC(=O)CC(NC(=O)OC(C)(C)C)C(=O)NC(Cc1ccccc1)C(N)=O (stereo unspecified) (Boc-Asp(OtBu)-Phe-NH2; configuration not given here)
inactive: [1] -23.1% | [2] 6.85% | [3] -3.85% | [4] 35.5% | [5] 13.5% | [6] -11.3%

NC(N)=N/N=C(/c1nc2ccc([N+](=O)[O-])cc2[nH]c1=O)C(O)c1ccco1 (stereo unspecified)
inactive: [1] 10.1% | [2] -25% | [3] 0.25% | [4] 5.95% | [5] -15.3% | [6] 1.7%

N#Cc1ccc(Cl)cc1C#N
inactive: [1] 13.4% | [2] -4.65% | [3] -2.2% | [4] 7.65% | [5] 14.1% | [6] -14.3%

N#CC[N+]1(Cc2ccccn2)CCCC1
inactive: [1] -4.5% | [2] -2.05% | [3] -13.8% | [4] 6.4% | [5] -2.5% | [6] -7.8%

CCCCSCCOC(=O)C1C2CCC(O2)C1C(=O)O (stereo unspecified)
inactive: [1] 19.5% | [2] -3.85% | [3] 0.1% | [4] 13.4% | [5] -1.25% | [6] 13.8%

CC1=CC(=C(C#N)C#N)c2ccccc2N1C
inactive: [1] 1.1% | [2] 4.35% | [3] -8.8% | [4] 3.75% | [5] 14.6% | [6] 1.85%

CC(NC(=O)NC(C)(C)C)NC(=O)C(N)CC(=O)O (stereo unspecified)
inactive: [1] -51.8% | [2] -20.1% | [3] -25.4% | [4] 19.4% | [5] 12.7% | [6] -20.4%

CC(C)(NC(=O)OC12CC3CC(CC(C3)C1)C2)C(=O)O
inactive: [1] -11.1% | [2] -20.1% | [3] 3.1% | [4] -12.6% | [5] 3.45% | [6] -5.35%

CC(=O)N1c2ccccc2C23CCN4CC5=CCOC(O)C(C5CC42)C13 (stereo unspecified)
inactive: [1] -20.1% | [2] -21.4% | [3] -18.6% | [4] -6.55% | [5] -13.9% | [6] -62.4%

Cc1cc(S(N)(=O)=O)c2ncccc2c1
inactive: [1] 1.8% | [2] -3.5% | [3] 2.35% | [4] -33.1% | [5] -8.4% | [6] -3.2%

CC(OC(C)C(N)=O)C(N)=O (stereo unspecified)
inactive: [1] -0.05% | [2] 0.55% | [3] -5.8% | [4] -3.05% | [5] 4.9% | [6] -1.15%

CC(C)CC(C)C
inactive: [1] 17.9% | [2] -2.6% | [3] 20.7% | [4] 5.75% | [5] 13.4% | [6] 25.1%

CC(=O)Oc1cccn2c(C(=O)C(=O)c3ccc4c(OC(C)=O)cccn34)ccc12
inactive: [1] 5.15% | [2] 1.8% | [3] -12.9% | [4] -0.55% | [5] -4.85% | [6] 14.7%

C/C=C/C(=O)OC/C=C(\C)CCC=C(C)C
inactive: [1] -26.4% | [2] -44.9% | [3] -6.7% | [4] -4.3% | [5] -39.7% | [6] -16.7%

CCCCSc1nc2c([nH]1)c(=O)n(C)c(=O)n2C
inactive: [1] -0.75% | [2] 2.8% | [3] 4.3% | [4] -34.5% | [5] 22.9% | [6] 1.5%

O=C(Nc1cccc(O)c1)c1ccc([N+](=O)[O-])cc1
inactive: [1] 1.5% | [2] 18.6% | [3] 14.4% | [4] -15.3% | [5] 19.7% | [6] 23.4%

ON1c2ccccc2-c2ccccc2C1(c1ccccc1)c1ccccc1
inactive: [4] 69.8%
active: [1] 95.8% | [2] 96.6% | [3] 78.7% | [5] 71.5% | [6] 97.3%

O=c1c(SCc2ccc(Cl)cc2)c(N2CCCCC2)cnn1-c1ccccc1
inactive: [1] 20.5% | [2] 19.4% | [3] 10.8% | [4] 34% | [5] 9.3% | [6] 15.1%

NC12CC3CC(C1)CC(Cl)(C3)C2
inactive: [1] -12.6% | [2] -26.9% | [3] -32.4% | [4] -3.5% | [5] -35.9% | [6] 4.1%

CC1(O)C2C3C(I)C4C5C3C1C5C42 (stereo unspecified)
inactive: [1] 22.6% | [2] 9.05% | [3] 10.1% | [4] 6.7% | [5] 10.3% | [6] 17.4%

Cc1ccc(N=NC2=C3Sc4ccccc4N=C2N(c2ccc(Br)cc2)C(=S)N3c2ccc(Cl)cc2)cc1
inactive: [1] -8.6% | [2] -3.35% | [3] -21.4% | [4] 18.9% | [5] -3.4% | [6] 1.05%

CC(=O)OC(C[N+]1(C)CCCCCC1)C[N+]1(C)CCCCCC1
inactive: [1] -34.6% | [2] -4.8% | [3] -17.8% | [4] -27.6% | [5] 7.95% | [6] -11.2%

COc1ccc2c(c1)N=C(NNC1=Nc3cc(OC)ccc3SC1)CS2
inactive: [1] -9.1% | [2] 3.15% | [3] 14.4% | [4] -14.9% | [5] -4.7% | [6] 3.9%

O=C(O)c1cccc(Sc2ccccc2)c1
inactive: [1] -0.05% | [2] 9.25% | [3] 8.25% | [4] -0.85% | [5] -18.9% | [6] 16.6%

CCCCc1cccc2c1OCO2
inactive: [1] -18.6% | [2] -0.6% | [3] -7.75% | [4] -9.75% | [5] -12.5% | [6] 36.8%

Cc1cc2c(C(C)C)c(O)c(O)c(C=Nc3ccc4ccccc4c3)c2c(O)c1-c1c(C)cc2c(C(C)C)c(O)c(O)c(C=Nc3ccc4ccccc4c3)c2c1O
inactive: [1] 7.3% | [2] -5.2% | [3] -6.15% | [4] -42.1% | [5] -4.6% | [6] 1.2%

O=CCC1CCCCC1
inactive: [1] -4.8% | [2] -2.2% | [3] -13.1% | [4] 16.9% | [5] 22.1% | [6] 6.25%

CCCCNC(=O)/C=C\C(=O)O
inactive: [1] 5.95% | [2] -10.3% | [3] -1.65% | [4] 2.75% | [5] -8.5% | [6] 1.45%

O=C(O)C1CC(Br)C(Br)CC1C(=O)Nc1cccc2ccccc12 (stereo unspecified)
inactive: [1] 11.8% | [2] 6.45% | [3] 2.85% | [4] -39.3% | [5] 1.3% | [6] 32.1%

Nc1c(-c2ncc[nH]2)ncn1CC(O)C(O)C(O)CO (stereo unspecified)
inactive: [1] 7.5% | [2] 19.6% | [3] 12.3% | [4] 22.9% | [5] 3.2% | [6] 17.9%

CCOC(C)OCCCI (stereo unspecified)
inactive: [1] -25.8% | [2] -21.3% | [3] 3.5% | [4] -9.7% | [5] -13.3% | [6] 13.2%

CC(C)=CC(=O)OC(C)(C)C
inactive: [1] 11.4% | [2] 1.65% | [3] 3.35% | [4] 6.1% | [5] 7.05% | [6] 23.7%

Cc1cc(Sc2ccccc2)nc2ccccc12
inactive: [1] 8.5% | [2] -12.2% | [3] 41.6% | [4] 4.1% | [5] 48.5% | [6] 12.3%

Cc1c(Cl)cccc1NC(=O)C(=O)C1C(=O)CC(C)(C)CC1=O
inactive: [1] 10.6% | [2] 6.8% | [3] -1.2% | [4] 7.85% | [5] 15.2% | [6] 18.8%

O=C1C=CC2CCC1C2 (stereo unspecified)
inactive: [1] 24.8% | [2] -6.25% | [3] -20.5% | [4] 26.6% | [5] -38.8% | [6] -29.3%

COC1=CC(=O)/C(=C(O)/C=C/c2ccccc2)C(=O)C1(C)C
inactive: [1] 3.2% | [2] -1.65% | [3] 16.9% | [4] -2.5% | [5] 14.6% | [6] 29.4%
